In all, about 69,000 compounds went through this assay and about 420 (0.61%) showed an effect of 50% or more. The entries come from a sample that favours strong results as a whole.
target: T1, Histidine--tRNA ligase (Leishmania infantum) (UniProt A4I591); assay: Leishmania infantum Histidine tRNA synthetase (LdHisRS); assay type: functional; design: scale not given: in the data most compounds retested in dose-response had high values; settings: 30 µM
T1 sequence (whole entry): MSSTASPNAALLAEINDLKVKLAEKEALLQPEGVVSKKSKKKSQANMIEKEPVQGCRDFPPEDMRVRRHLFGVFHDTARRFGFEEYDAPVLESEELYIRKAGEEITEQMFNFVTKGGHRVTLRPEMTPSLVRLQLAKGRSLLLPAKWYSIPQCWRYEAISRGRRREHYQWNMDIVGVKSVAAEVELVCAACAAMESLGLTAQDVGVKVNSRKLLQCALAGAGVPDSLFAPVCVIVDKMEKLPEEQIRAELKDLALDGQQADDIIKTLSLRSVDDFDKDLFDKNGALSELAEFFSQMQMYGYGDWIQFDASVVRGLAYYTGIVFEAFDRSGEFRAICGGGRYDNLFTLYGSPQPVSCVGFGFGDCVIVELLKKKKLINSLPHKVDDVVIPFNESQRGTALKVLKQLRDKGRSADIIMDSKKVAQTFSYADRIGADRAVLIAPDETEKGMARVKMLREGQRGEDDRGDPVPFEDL

Row | Structure (SMILES) | Percent Effect [%]
1 | Cc1cc(-c2c(C)c(-c3cnn(C)c3)nc(N)c2C#N)oc1C | 22.4
2 | Cn1ccc(NC(=O)CN2C[C@H]3CC[C@@H]2CN(Cc2ccccn2)C3)n1 | 0
3 | Cn1cc(NC(=O)NCc2ccsc2)ccc1=O | 126
4 | COc1ncccc1CN1C[C@@H]2COC[C@]2(COc2ccccn2)C1 | 7.69
5 | CN(Cc1ccco1)C(=O)Nc1ccc(=O)n(C)c1 | 102
6 | COc1cc(CNCCn2cc(C)cn2)cc2c1OCCO2 | 9.17
7 | CSCCCN1C(=O)CC[C@H]2CN(Cc3ncc[nH]3)CC[C@H]21 | 1.33
8 | COCC(C)NC(=O)c1cncc(Br)c1 (stereo unspecified) | 19.2
9 | CN(CCCOc1ccccc1Cl)C(=O)CN1CCNC1=O | 24.8
10 | Cc1ccc(CN2CCC[C@@H]3CN(C(=O)c4ccco4)C[C@@H]32)o1 | 15.5
11 | CNC(=O)[C@H]1C[C@@H]2CCN(Cc3ccc4c(c3)OCO4)C[C@@H]2O1 | 14.6
12 | CC(C)NC(=O)N1CCC(c2nnc3n2CCNC3)CC1 | 74.5
13 | O=C1C[C@H]2[C@@H](CCN2C(=O)c2ccc[nH]2)N1CCN1CCCC1 | 8.06
14 | c1cc2nccc(CC3CCCN(Cc4ncc[nH]4)CC3)c2cn1 (stereo unspecified) | 50
15 | CCn1nc2c(cc1=O)CN(Cc1coc(-c3ccccc3)n1)CC2 | 14.9
16 | O=C(c1ccco1)N1CC[C@@H]2O[C@@H](COCCN3CCCC3)CC[C@@H]21 | 4.59
17 | C[C@H](NS(C)(=O)=O)C(=O)NCc1cc(-c2ccco2)n[nH]1 | 51.4
18 | O=C(c1cc(-c2ccco2)cs1)N1CCCC1 | 55
19 | Cc1ccc(CN2C[C@@H]3COC[C@@H](CC(=O)N4CCOCC4)[C@@H]3C2)s1 | 20.5
20 | Cc1ccc(CN2CC[C@@H]3[C@@H](CO[C@H]3CN3CCN(C)CC3)C2)s1 | -11.1
21 | Cn1cc(NS(=O)(=O)c2ccc3c(c2)CCCC3)ccc1=O | 41.8
22 | O=C(Nc1cccn(Cc2ccccc2)c1=O)c1ccncc1F | 68.6

Row | Structure (SMILES) | Percent Effect [%]
23 | CC(C)(C)C(=O)N1CC[C@H]2NC(=O)N(c3ccc(F)cc3)C(=O)[C@H]21 | 19.4
24 | O=C(c1cnccn1)N1C[C@@H]2[C@@H](C1)OCC(=O)N2CC1CCCC1 | -944
25 | Cc1ccc(-c2nc(CN3CCc4nn(C)c(=O)cc4C3)no2)cc1 | 52.4
26 | Cc1csc(N2CCN(C(=O)c3ccc(C)s3)CC2)n1 | 11.4
27 | O=C(c1nc2c(s1)CCCN2CC1CC1)N1CCCC1 | 40
28 | CN1C[C@H](c2ccccc2)[C@H]2CN(C(=O)Cc3ccc(O)cc3)CC[C@H]21 | 5.59
29 | CS(=O)(=O)N1C[C@H](NC(=O)c2ccno2)[C@@H]2OCCC[C@@H]21 | 10
30 | CN(C)C(=O)CCCn1ccc(NC(=O)NCc2cccc(F)c2)n1 | 2.08
31 | CN(CC(O)CO)c1nc(-c2cccnc2)nc2c1CCNC2 (stereo unspecified) | 7.85
32 | CC(C)c1nc2cc(NC(=O)Cn3ccc(=O)[nH]c3=O)ccc2o1 | 14
33 | CCCn1nc2c(cc1=O)CN(c1ncnc3sccc13)CC2 | 15.3
34 | O=C(O)c1ccccc1C1CCN(C2CCN(c3ccccc3)CC2)C1 (stereo unspecified) | 22.7
35 | C[C@]12CCCCN(C(=O)c3ccccn3)[C@H]1CCCC(=O)N2 | 7.37
36 | CN(Cc1ccc2c(c1)OCO2)C(=O)c1ccc(=O)n(C)c1 | 5.33
37 | Cc1ccc(N2CC[C@@H]3O[C@@H](c4ccncn4)C[C@H]3C2)nn1 | 16.2
38 | Cc1cc(C(=O)N2CC[C@@H]3CN(C)S(=O)(=O)[C@@H]3CC2)no1 | 9.62
39 | N#Cc1cccc(CN2CCN(C(=O)C3CCC3)[C@@H]3CS(=O)(=O)C[C@@H]32)c1 | 23.3
40 | COCCN(C)C(=O)c1nc2c(s1)CCCN2C | 24.6
41 | O=C(O)C1c2nc[nH]c2CCN1Cc1ccccc1-c1ccccc1 (stereo unspecified) | 28.8
42 | OC1CCN(Cc2c(-c3ccco3)[nH]c3ncccc23)CC1 | 30.4
43 | CN(C)CCCN(C)c1nccc(N2CCN[C@H]3CS(=O)(=O)C[C@H]32)n1 | 12.9
44 | Cc1cc(C)c(CNC(=O)N2CCCC2c2ccccn2)c(=O)[nH]1 (stereo unspecified) | 12.3

Row | Structure (SMILES) | Percent Effect [%]
45 | CS(=O)(=O)N1CCO[C@@H]2CN(C(=O)N3CCOCC3)CC[C@@H]2C1 | 4.5
46 | COc1ccc2c(c1)ncn2C[C@]1(O)CCCN2CCCC[C@@H]21 | 4.2
47 | O=C(CCc1n[nH]c2c1CCCC2)N1C[C@@H]2CC[C@H](C1)N(CC1CC1)C2 | 56.5
48 | O=C(NCc1ccco1)[C@H]1COC[C@H]2CN(Cc3ccccn3)C[C@H]21 | 14
49 | CN(C)C(=O)COCC1CN(Cc2ccco2)Cc2ncn(C)c21 (stereo unspecified) | 20.8
50 | CCO[C@@H]1C[C@H]2CN(S(=O)(=O)c3cccs3)CCN2C1 | 7.89
51 | Cc1ccc(C(=O)N2C[C@@H]3CCCO[C@@H]3[C@H](N(C)Cc3ccco3)C2)o1 | 3.23
52 | O=C(NC[C@H]1OC[C@@H]2CCN(c3ccccn3)C[C@@H]21)c1ccco1 | -7.89
53 | O=C([C@@H]1CC[C@@H]2[C@@H](CCN2Cc2cccs2)O1)N1CCCCO1 | 17.1
54 | COc1ncccc1CN1C[C@@H]2COC[C@]2(COc2cccnc2)C1 | 20.5
55 | Cc1nc(CNCc2cccc(OC34CCCN(CC3)C4)c2)n[nH]1 (stereo unspecified) | 24.7
56 | N#Cc1ccc(N2CCC3(CC2)CC(OCc2cccnc2)CO3)cc1 (stereo unspecified) | 33.3
57 | Fc1cnc(N2CC[C@@H]3OC(COCc4cccnc4)CC[C@@H]32)nc1 (stereo partly specified) | 5.26
58 | CCn1cc(C(=O)Nc2cc(C(=O)OC)ccc2C(=O)OC)cn1 | 10.3
59 | Cc1nc(N2CCCC2)nc2c1CCN(C(=O)C1CCCCC1)CC2 | 23.1
60 | Cc1ccc(CN2CC[C@H]3C(=O)N(Cc4cccnc4)CCO[C@H]3C2)o1 | 5.88
61 | COc1ccc(CNC(=O)Nc2ccc(S(=O)(=O)C(F)F)cc2)cc1 | 18.3
62 | Cc1cccc(COC[C@H]2CC[C@H]3[C@H](CCN3C(=O)CC3CC3)O2)n1 | 13.9
63 | CN1CCN(Cc2nnc(C3CCN(CC4CC4)CC3)n2C)CC1 | 21.1
64 | Cn1ccnc1CN1CCN(c2ncnc3ccsc23)CC1 | 11
65 | Cc1cc(CC(C)Nc2nc(-c3cccnc3)nc3c2CNC3)[nH]n1 (stereo unspecified) | 22.9
66 | CCC(=O)Nc1ccc2c(c1)C1(CCOCC1)CN2CCF | 22.5
